Screening results: PubChem, National Center for Advancing Translational Sciences (NCATS)
Hits are enriched below; roughly 10% of the tested compounds scored in any of these assays.
NPR1 antag: human Npr1 receptor antagonism; P16066; HEK293 hNpr1 GloSensor cGMP, ANP-stimulated luminescence; Potency, µM (series often up to 46.3 µM), for the others: top-dose activity change, negative = inhibition, usual class: inhibitors; 76,000 compounds, 1.6% hits; calls by dose curve; further: nearly all actives have a fitted effect of over 60% in size
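Compound pre-incubated 30 min at room temperature on GloSensor-loaded HEK293 cells stably carrying hNpr1 and the pGS-40F cGMP biosensor. Stimulation uses hNppA at 0.1 nM final; luminescence is taken at baseline and 20 min post-agonist.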
NIH3T3 tox: kills NIH 3T3 cells. NIH 3T3 viability, CellTiter-Glo ATP luminescence, 48-72 h. Potency, µM (series often up to 96.7 µM), for inactives: at the highest dose activity change, negative = cytotoxicity, most hits filed as inhibitors. 94,000 compounds, 4.3% hits. AID 1345082; further: nearly all actives have a fitted effect of over 55% in size
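ATP-dependent luminescence (CellTiter-Glo) served as the viability signal for NIH 3T3 cells treated with compound for 48 or 72 hr at 37 °C.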
GPT2 inhibitor: inhibitors of human GPT2 alanine aminotransferase; Q8TD30; Recombinant GPT2, coupled pyruvate oxidase/HRP Amplex Red fluorescence; Potency, µM (highest dose often 57.7 µM), for inactives: top-dose activity change, negative = inhibition, usual class: inhibitors; 100,000 compounds, 0.25% hits; AID 1671188; further: nearly all actives have a fitted effect of over 60% in size
Target sequence (Q8TD30 whole entry, looked up): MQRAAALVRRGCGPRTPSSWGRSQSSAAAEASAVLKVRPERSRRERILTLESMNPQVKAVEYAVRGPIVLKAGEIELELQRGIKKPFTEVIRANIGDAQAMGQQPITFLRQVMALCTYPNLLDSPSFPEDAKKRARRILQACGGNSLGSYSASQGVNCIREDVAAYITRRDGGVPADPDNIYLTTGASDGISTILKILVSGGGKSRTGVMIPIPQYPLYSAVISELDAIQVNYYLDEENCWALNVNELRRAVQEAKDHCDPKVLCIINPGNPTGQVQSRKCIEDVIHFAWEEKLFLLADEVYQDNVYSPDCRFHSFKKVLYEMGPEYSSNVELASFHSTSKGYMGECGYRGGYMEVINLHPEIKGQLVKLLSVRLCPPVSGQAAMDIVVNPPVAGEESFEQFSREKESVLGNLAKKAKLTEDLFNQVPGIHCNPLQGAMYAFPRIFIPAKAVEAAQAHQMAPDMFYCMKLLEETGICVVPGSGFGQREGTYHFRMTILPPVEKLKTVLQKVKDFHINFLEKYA
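GPT2 10ng/uL, a-KG 250uM, L-Ala 2mM, HEPES pH7.5 + 0.0001% Tween; 30 min RT. Then Amplex mix (PO/HRP/ThPP), 30 min RT dark, fluorescence. AOA 50uM used as positive control.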
Luciferase inh: blocks purified firefly luciferase enzyme activity. P08659. purified P. pyralis luciferase, luminescence, biochemical. Potency, µM (top dose mostly 115 µM), hits mostly inhibitors. 76,000 compounds, 2.5% hits; further: nearly all actives have a fitted effect of over 65% in size
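Cell-free enzyme assay, 10nM P. pyralis luciferase, luciferin and ATP each at 10uM. Inhibition profiled over a 6-point titration, read as luminescence.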
HEK293 tox: kills HEK 293 cells | HEK 293 viability, ATP luminescence (CellTiter-Glo), 48-72 h | Potency, µM (doses to about 115 µM), for the others: top-dose activity change, negative = cytotoxicity, actives largely listed as inhibitors | 94,000 compounds, 6.6% hits; further: nearly all actives have a fitted effect of over 60% in size
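Pintool-delivered compounds were incubated with HEK 293 cells (250 cells/well) at 37 degree Celsius for 48 or 72 hr. ATP-dependent luminescence (CellTiter-Glo) then reported remaining viable cells.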
* marks the source's active call; other numbers are inactive results; [ ] = another dose, or the depositor's remark. Unless noted, the call rests on the fitted dose curve; in most records, active means well fitted curve in the direction sought with a large enough effect; inconclusive means small, poorly fitted or top-dose-only effect, or another doubt; inactive means no such curve, though single readings can be large; an effect the other way counts as inactive or inconclusive. On the % scale 0 is the no-effect control and ±100 the full control effect; potency means the concentration at half of the fitted maximal effect.

Screening Cc1ccc(C(=O)N2CCC(CCC(=O)N3CCN(c4ccccn4)CC3)CC2)cc1 returned NPR1 antag inconclusive, NIH3T3 tox -28%, GPT2 inhibitor inactive, Luciferase inh 20µM* and HEK293 tox inconclusive.
`CC1(CNc2ccccc2)COc2ccc(C(=O)NCCN3CCOCC3)cc2N1` (stereo not given) gave NPR1 antag -2%[70.6 µM], NIH3T3 tox -5%[138 µM], GPT2 inhibitor 2%[88.5 µM], Luciferase inh inactive and HEK293 tox inconclusive.
CN(C)c1ccc(CN2CCCC3(C2)C(=NC2CCCC2)NC(=O)N3c2cc(F)cc(F)c2)cc1 (stereo not given) was read as NIH3T3 tox -30%, GPT2 inhibitor -21% and HEK293 tox -25%.
For O=C(C1CC1)N1CCC(Cc2nc(-c3ccc(F)cc3)no2)CC1 the results were NPR1 antag inconclusive, NIH3T3 tox inconclusive, GPT2 inhibitor -2%, Luciferase inh inactive and HEK293 tox inconclusive.
`O=C(Cc1ccc(F)cc1)N1CCC2(CC1)Cc1ccccc1NC2=O` gave NPR1 antag inconclusive, NIH3T3 tox -7%, GPT2 inhibitor 1%, Luciferase inh inactive and HEK293 tox 0%.
CC(C)CNC(=O)Nc1cccc(-c2ccc(N3CCC(C)CC3)nn2)c1 was read as NPR1 antag 7.1µM*, NIH3T3 tox -20%, GPT2 inhibitor inactive, Luciferase inh 0.32µM* and HEK293 tox -8%.
Screening O=C(Cc1c[nH]c2ncc(-c3ccccc3)cc12)NC1CC1 returned NPR1 antag inconclusive, NIH3T3 tox 89µM*, GPT2 inhibitor inconclusive, Luciferase inh inactive and HEK293 tox inconclusive.
Cc1ccc(Nc2ccnc(N3CCN(C(=O)c4ccccc4C)CC3)n2)cc1 was read as NIH3T3 tox 35µM*, GPT2 inhibitor -3% and HEK293 tox 40µM*.
`Cc1nn(-c2ccccc2)c2c1C(C(C)C)N(C1CCCN(C(=O)C(C)(C)C)C1)C2=O` (stereo not given) gave NIH3T3 tox -5% and HEK293 tox inconclusive.
For CC(C)(CC(=O)O)CC(=O)N1CCN2C(=O)c3cc(-c4ccc(Cl)cc4)ccc3NC(=O)[C@H]2C1 the results were NPR1 antag -3%, NIH3T3 tox -1%, GPT2 inhibitor inactive, Luciferase inh inactive and HEK293 tox 0%.
CN1CCCCCC(O)c2cc(C(=O)Nc3cccc(OC(F)(F)F)c3)ccc21 (stereo not given) was read as NPR1 antag inconclusive, NIH3T3 tox 28µM*, GPT2 inhibitor inconclusive, Luciferase inh inactive and HEK293 tox 25µM*.
`Cn1ncc2c(C(=O)N3CCC(Cc4ccccc4)CC3)cc(-c3ccccc3C(F)(F)F)nc21` gave NIH3T3 tox 28µM* and HEK293 tox 40µM*.
Screening Cc1cccc(C(=O)N2CCC(C3CCN(S(C)(=O)=O)CC3)C2)c1 (stereo not given) returned NPR1 antag 10%, NIH3T3 tox -24%, GPT2 inhibitor 1%, Luciferase inh inactive and HEK293 tox -25%.
`COc1cc(NC(=O)C2(C)CCCCC(=O)N2)cc(OC)c1` (stereo not given) gave NPR1 antag 2%, NIH3T3 tox inactive, GPT2 inhibitor -12%, Luciferase inh inactive and HEK293 tox 1%.
`CSc1ccc(-c2noc(-c3ncn4c3COC(c3ccc(F)cc3)C4)n2)cc1` (stereo not given) gave NPR1 antag -4%, NIH3T3 tox 25µM*, GPT2 inhibitor inactive, Luciferase inh inactive and HEK293 tox 32µM*.
Fc1ccccc1CN1CCNc2cnc(Nc3ccccc3)cc2C1 was read as NPR1 antag inconclusive, NIH3T3 tox inconclusive, GPT2 inhibitor -84%[88.5 µM], Luciferase inh inactive and HEK293 tox 100µM*.
O=C(c1ccc(Cl)cc1)N1CCOCC2(C1)CN([S+](=O)([O-])c1ccccc1)C2 was read as NPR1 antag 1%[70.6 µM], NIH3T3 tox 50µM*, GPT2 inhibitor -3%[88.5 µM], Luciferase inh inactive and HEK293 tox inconclusive.
